Measured values taken from PubChem BioAssay AID686978 (National Center for Advancing Translational Sciences (NCATS), 2013).
Out of some 420,000 compounds screened, about 64,000 (15%) were called active. About 27% were inconclusive and are not listed. The call rests on the fitted dose curve; in most records, active means well fitted inhibition curve with a large enough effect; inconclusive means small, poorly fitted or top-dose-only effect; inactive means flat fitted curve, though single readings scatter. A selection follows. Entries that show only a call come without a potency.

Test: qHTS for Inhibitors of human tyrosyl-DNA phosphodiesterase 1 (TDP1): qHTS in cells in absence of CPT; further: nearly all actives have a fitted effect of over 55% in size
Conditions: DT40 Tdp1-/- hTDP1 cells, no CPT, ATP luminescence, 48 h; activity change, negative = growth inhibition: at 46.2 µM (top of the series)
Summary of the method: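 Chicken DT40 Tdp1-/- cells stably complemented with human TDP1 were seeded at 400 cells/well with DMSO in place of 20 nM camptothecin. After compound pinning, cells grew at least 48 hr at 37 °C; viability read by CellTiter-Glo luminescence.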
Potency means the concentration at half of the fitted maximal effect.

Compound	Potency
CCN(CC)CCCNC(=O)Cn1cnc2sc(C)c(S(=O)(=O)N3CCN(c4ncccn4)CC3)c2c1=O	inactive
CCCc1cc(=O)oc2c(C)c(OC(C)C(=O)NCC(O)c3ccccc3)ccc12 (configuration not stated)	inactive
NC(=S)c1ccc(C(N)=S)o1	inactive
FCOC(C(F)(F)F)C(F)(F)F	inactive
C=CCN1C(=O)C2(OCCCO2)c2cccc(Cl)c21	inactive
CC1(C)O[C@@H]2[C@H](O1)[C@@H](COS(=O)(=O)O)O[C@H]2n1ccc(=O)[nH]c1=O	inactive
O=C(CNC(c1ccccc1)c1ccccc1)Nc1ccc(F)cc1	inactive
O=c1ccn([C@@H]2O[C@H](CNS(=O)(=O)c3cc4ccccc4s3)[C@@H](O)[C@H]2O)c(=O)[nH]1	inactive
N#CCCn1ncc2ccccc21	inactive
COC(=O)c1sc(-c2ccc(C(C)(C)C)cc2)cc1NC(=O)/C=C/C(=O)O	4.61 µM (active)
CN1C(=O)/C(=C/c2ccc(C(=O)NC3CCCC3)cc2)Oc2ccccc21	10.3 µM (active)
Cc1csc(OCC(=O)Nc2ccc(C)c(C)c2)n1	inactive
O=C(CN1CCSCC1)N/N=C/c1ccc(F)cc1F	inactive
CC(C)(C)c1ccc(C(=O)C[n+]2cccc3cc(Cl)ccc32)cc1	4.47 µM (active)
O=C(/C=C/[C@H]1O[C@@H](n2ccc(=O)[nH]c2=O)[C@H](O)[C@@H]1O)NCc1ccccn1	inactive
CC(Oc1cccc(Cl)c1)C(=O)NC1CC(C)(C)NC(C)(C)C1 (configuration not stated)	inactive
Cc1noc(C)c1NC(=O)Nc1cccc2c1O[C@H](CN(C)S(=O)(=O)c1c(C)noc1C)[C@@H](C)CN([C@H](C)CO)C2=O	inactive
COCCN(CCOC)S(=O)(=O)c1ccc(C(=O)Nc2nc3c(s2)CCc2ccccc2-3)cc1	13 µM (active)
COc1ccc(CCNC(=O)CN(C)S(=O)(=O)c2ccc3nc(C)sc3c2)cc1OC	inactive
O=C(NCCc1ccccc1)C(=O)NCC1OCCN1S(=O)(=O)c1cccs1 (configuration not stated)	inactive
COc1cc(Cl)c(C)cc1NC(=O)COC(=O)c1cc(SC)ccc1Cl	inactive
COc1ccc(NC(=S)SC)cc1OC	inactive
COc1ccc(OC)c(CNC(=O)CCc2nc(-c3cccs3)no2)c1	inactive
CN(CC(=O)Nc1c(Cl)cccc1Cl)C(=O)c1ccncc1	inactive
Cc1ccc(NC(=S)NC2CCCC2)cc1	inactive
COc1ccc(Cc2cc(-c3ccc(F)cc3)n[nH]c2=O)cc1	13 µM (active)

Compound	Potency
CC(=O)Nc1ccc(NC(=O)C(C)n2c3ccccc3c3nc(=O)cc(C)n32)cc1 (configuration not stated)	inactive
O=C(NC1CCCCC1)c1ccc(Cn2c(SCc3ccccc3)nc3cccnc32)cc1	inactive
CCc1ccc(NC2Nc3cc(C)nn3S2)cc1 (configuration not stated)	inactive
CN(C)C(=O)c1ccc(NC(=O)c2ccccc2-c2ccccc2)cc1	inactive
CCN(Cc1cc2cc(C)ccc2[nH]c1=O)S(=O)(=O)c1ccccc1	inactive
CC(C)NC(=O)c1nn(-c2ccccc2F)nc1CO	inactive
CCOC(=O)c1cc2occc2n1CC(=O)NC1CCC(C)CC1 (configuration not stated)	inactive
Cc1c(NC(=O)CCCOc2ccccc2)cccc1[N+](=O)[O-]	inactive
COc1cc(/C=C/C(=O)OCC(=O)NC2CC2)cc(OC)c1OC	inactive
CCC1CCc2c(sc(NC(C)=O)c2C#N)C1 (configuration not stated)	inactive
CCOC(=O)CC1C(=O)NCCN1c1nc2c(C)cccn2c(=O)c1/C=C1\SC(=S)N(C(C)CC)C1=O (configuration not stated)	18.4 µM (active)
COc1ccc(-c2noc(CSc3nc4ccc(C)cc4[nH]3)n2)cc1	11.6 µM (active)
COc1ccccc1C1/C(=C(/O)c2ccc(C)cc2)C(=O)C(=O)N1Cc1ccco1 (configuration not stated)	inactive
COc1ccc(OC)c(S(=O)(=O)N2CCCC(C(=O)N3CCC(C(N)=O)CC3)C2)c1 (configuration not stated)	inactive
O=C(COC(=O)c1ccc(N2CCCC2=O)cc1)c1ccc(OC(F)F)cc1	inactive
CC1CCCN(CC(O)COCc2ccccc2)C1 (configuration not stated)	inactive
COCCn1c(C)cc(C(=O)CSc2nnc(C3CC3)n2C2CC2)c1C	inactive
CC(C)Oc1ccc(CN2CCC(n3nccc3NC(=O)c3cccnc3)CC2)cc1	inactive
O=C(Nc1ccc(N2C(=O)c3cccc4cccc(c34)C2=O)cc1)c1ccc(N2CCCCC2)c([N+](=O)[O-])c1	7.31 µM (active)
CS(=O)(=O)c1ccc(C(=O)NNC(=O)c2cccs2)cc1	inactive
CCOC(=O)N1CCN(S(=O)(=O)c2cc3c(cc2C)NC(=O)CO3)CC1	inactive
CCOc1ccc(S(=O)(=O)N2CCN=C2Cc2ccccc2)cc1C	inactive
CC(CC(=O)N1CCN(c2ccccc2)CC1)S(=O)(=O)c1ccc2c(c1)NC(=O)CS2 (configuration not stated)	20.6 µM (active)
COc1ccc(N2CCN(Cc3nnc(-c4ccccc4)o3)CC2)cc1	inactive
CC1CCCCN1CC(=O)NCc1ccc2c(c1)OCO2 (configuration not stated)	inactive
Oc1[nH]c2ccc(Br)cc2c1N=Nc1nn[nH]n1	inactive

Compound	Potency
COc1cc(C2/C(=C(\O)c3ccc4c(c3)CC(C)O4)C(=O)C(=O)N2c2nnc(C)s2)cc(OC)c1OC (configuration not stated)	inactive
CCCOc1cccc(C(=O)Nc2cccc(NC(=O)c3ccc(C(C)(C)C)cc3)c2)c1	29.1 µM (active)
O=C(O)C1=C(C(=O)O)C2CCC1C2	inactive
NC(=O)COC(=O)c1cc(S(=O)(=O)N2CCN(c3ccccc3)CC2)ccc1Cl	inactive
CCOc1ccc(C(=O)NCCCN2CCCC2=O)cc1	inactive
Cc1ncoc1C(=O)NCCC(c1ccccc1)c1ccccc1	inactive
C=C(C)C(=O)O[C@H]1C/C(C)=C\C(=O)/C=C(\C)[C@H](O)[C@@H]2OC(=O)C(=C)[C@@H]21	1.16 µM (active)
COc1ccc([N+](=O)[O-])cc1N(CC(O)CN(CC(C)C)CC(C)C)S(=O)(=O)c1ccc(C)cc1 (configuration not stated)	23.1 µM (active)
O=C(CSc1nc2ccccc2c(=O)n1-c1ccccc1F)N1CCOCC1	inactive
CN(CCOc1ccc(CC2SC(=O)NC2=O)cc1)c1ccccn1 (configuration not stated)	inactive
Nc1c(Cl)cc(-c2csc(N3CCCC3c3nc4cc(Cl)c(Cl)cc4n3CCOCCO)n2)cc1Cl (configuration not stated)	inactive
CCOC(=O)C(=O)C1C(=O)Nc2ccccc21 (configuration not stated)	inactive
COc1ccc(CNS(=O)(=O)c2ccc(NC(=O)N3CCCCC3)cc2)cc1	20.6 µM (active)
COc1ccc2oc(N)nc2c1	inactive
Cc1oc2c(c1C(=O)Nc1ccc(F)c(F)c1)C1=NCCN1C=N2	inactive
O=C(COc1cccc(Cl)c1)NCc1ccccc1	inactive
N#Cc1ccsc1NC(=O)CN1CCN(S(=O)(=O)c2cc(Cl)ccc2Cl)CC1	20.6 µM (active)
Cc1cc(NC(=O)c2ccccc2C)no1	inactive
CN1CCN(C(=O)Cn2c(C(F)(F)F)nc3ccccc32)CC1	inactive
COC(=O)c1ccccc1NC(=O)c1ccccc1NS(C)(=O)=O	inactive
Cc1ccc(C(=O)OC2=CC(=O)CC(C)(C)C2)cc1	inactive
O=C(COc1ccc(S(=O)(=O)N2CCCC2)cc1[N+](=O)[O-])N1CCCCC1	inactive
CC(=O)c1cccc(Nc2ccc3cc(S(=O)(=O)N4CCC(C)CC4)ccc3n2)c1	16.4 µM (active)
O=C(CSc1nnc(Cn2cnc3ccccc32)o1)c1ccccc1	10.3 µM (active)
CC(=O)N/C(=C/c1ccc(Cl)cc1)C(=O)NCCc1c[nH]c2ccccc12	inactive
COc1ccc(NC(=O)CC2C(=O)NC3CCCCC3N2C(=O)c2ccc(F)cc2)cc1 (configuration not stated)	inactive

Compound	Potency
O=C(Nc1ccc2ccccc2c1)/C(=C\c1ccc2c(c1)OCO2)NC(=O)c1ccco1	inactive
CC(C)(C)NC(=O)NC(=O)COC(=O)Cc1c(F)cccc1Cl	inactive
O=C(COc1ccc(Cl)cc1)NCc1nnc(SCC(=O)NCC2CCCO2)o1 (configuration not stated)	inactive
COc1cc(/C=N\NC(=O)c2nonc2N)c(OC)cc1Br	29.1 µM (active)
Cc1cccc(-c2cc(=O)c3cc(C)ccc3o2)c1	inactive
NC(=O)CN1CCCC1c1ccc2c(c1)OCCO2 (configuration not stated)	inactive
COc1cccc2c1cc1c(=O)n(CC(=O)N3CCN(c4cccc(Cl)c4)CC3)nc(C)n12	inactive
CCOC(=O)CNC(=O)c1cc2c(=O)n3cccc(C)c3nc2s1	inactive
CCCCOc1ccc(C(=O)NCC(=O)OCC(=O)N2CCN(S(=O)(=O)c3ccc(C)cc3C)CC2)cc1	inactive
Cc1cc(C)cc(N)c1	inactive
CC(C)c1ccc(NC(=O)c2cc(S(=O)(=O)N3CCc4ccccc4C3)ccc2F)cc1	inactive
Cc1ccc(C)c(N2CCN(C(=O)Cc3c(C(=O)O)c(C)cn3C)CC2)c1	inactive
Cc1ccc(NC(=S)N/N=C2/CCCc3c(C)cc(C)cc32)cc1	inactive
Fc1ccc(/C=N/n2c(COc3ccccc3)n[nH]c2=S)cc1	inactive
CC1(C)Cc2c(cnn2-c2cccc(F)c2)C(NC(=O)c2cc[n+]([O-])cc2)C1 (configuration not stated)	inactive
CCOC(=O)c1cnc2sccn2c1=O	inactive
O=Cc1c(Cl)cccc1Cl	inactive
CC(C)C(c1nnnn1CCc1ccccc1)N1CCN(C(=O)c2ccco2)CC1 (configuration not stated)	inactive
O/N=C(\C[n+]1ccccc1)c1ccc(Br)cc1	inactive
O=C(CCn1c(=S)[nH]c2ccccc2c1=O)NCCCN1CCCC1=O	inactive
CCN(CC)CCNC(=O)Cn1cnc2sc(C)c(S(=O)(=O)N3CCOCC3)c2c1=O	inactive
O=C(Cc1ccc(F)cc1)N1CCN=C1SCc1cccc([N+](=O)[O-])c1	inactive
Cc1ccc(N(C(=O)c2ccc(CN3CCOCC3)o2)C(C(=O)NCCC(C)C)c2cccs2)c(C)c1 (configuration not stated)	inactive
CC(C)N(C(=O)Cn1cc(SCC(=O)N2CCCC2)c2ccccc21)C(C)C	inactive
